Screening results: PubChem BioAssay, several laboratories
proKLK7 act – proKLK7 (human) activation, primary screen | P49862 | purified proKLK7, EDANS-DABCYL substrate fluorescence; 100% is mature enzyme control, 0% vehicle | activation, % at 7 µM | actives 0.9% (n = 370,000) | AID 652039;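 active = activation above the mean of all tested compounds plus 3 SD, computed per campaign excluding outliers beyond control limits, cut at about 13% in these data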
rRNA inh HTS – selective bacterial rRNA inhibition in E. coli; GFP signal change (wild-type ribosome), % (no concentration beside the values); actives 1.6% (n = 350,000); E. coli WT GFP vs humanized-ribosome RFP mutants, fluorescence, 24 h; hits give low values; DMSO median 0, no signal -100;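 active = significant combined selectivity score with lowered wild-type GFP, culture density cut under 30%, mutant RFP and density less affected; inactive = any of these conditions unmet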
ADAM17 inh – inhibitors of human ADAM17; recombinant ADAM17, EDANS/DABCYL FRET peptide cleavage; actives 0.83% (n = 370,000); inhibition, % at 6.95 µM;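 active = inhibition above the mean of compounds lying between control limits plus 3 SD, set per campaign, cut at about 8.5% in these data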;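 note: 0% = DMSO-only wells as the low control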
FGF22 binding – shifts melting point of recombinant human FGF22. Q9HCT0. recombinant FGF22 thermal shift, SYPRO orange fluorescence; percent of sucrose octasulfate shift, DMSO zero. activity (Tm shift, normalised), % at 9.99 µM. actives 1.5% (n = 340,000). AID 651658;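 active = mean Tm shift, scaled 0 neutral to 100 positive control, at about 1.3% or above, every replicate too, limit read from the data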
ADAM10 inh – inhibitors of human ADAM10; actives 0.62% (n = 370,000); recombinant ADAM10, EDANS/DABCYL FRET peptide cleavage, 3 h; O14672; inhibition, % at 7 µM;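 active = inhibition above a per-campaign cutoff equal to the mean of compounds falling between control-based bounds plus 3 SD, cut at about 20% in these data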;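 note: 0% = DMSO wells while the 100% control is not disclosed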
Target sequence (O14672 214-748 limits assumed): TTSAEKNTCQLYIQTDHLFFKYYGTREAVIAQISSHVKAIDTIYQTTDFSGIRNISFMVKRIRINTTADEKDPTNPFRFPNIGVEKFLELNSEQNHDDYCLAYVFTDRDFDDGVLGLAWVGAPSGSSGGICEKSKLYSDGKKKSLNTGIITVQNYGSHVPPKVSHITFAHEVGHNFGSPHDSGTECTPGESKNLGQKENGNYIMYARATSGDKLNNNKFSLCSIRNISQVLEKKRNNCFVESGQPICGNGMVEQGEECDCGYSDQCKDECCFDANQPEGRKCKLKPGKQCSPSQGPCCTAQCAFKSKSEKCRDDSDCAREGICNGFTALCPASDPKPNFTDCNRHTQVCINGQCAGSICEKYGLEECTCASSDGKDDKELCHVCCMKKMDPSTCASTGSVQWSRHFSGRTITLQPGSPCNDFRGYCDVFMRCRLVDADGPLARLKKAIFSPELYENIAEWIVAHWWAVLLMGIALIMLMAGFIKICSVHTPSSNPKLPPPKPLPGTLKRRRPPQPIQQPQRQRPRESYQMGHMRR
* = called active by the depositor. Sampled rows, rich in hits. Any-hit rate of the full collection: about 3.8%.

`CCCNC(=O)Nc1ccc2c(c1)OC[C@H](C)N(C(=O)C1CC1)C[C@@H](C)[C@H](OC)CN(C)C2=O` gave rRNA inh HTS -1 and FGF22 binding 0.
`CC(=O)N1[C@@H]2Cn3c(ccc(C4=CCCC4)c3=O)[C@H]1[C@@H](C(=O)N[C@H](C)c1ccccc1)[C@@H]2CO` gave rRNA inh HTS -2.
For CCn1c(CCCOc2ccc(Cl)cc2Cl)n[nH]c1=S the results were proKLK7 act 0, rRNA inh HTS -34*, ADAM17 inh -1, FGF22 binding 0 and ADAM10 inh 2.
C[C@H](CO)N1C[C@H](C)[C@H](CN(C)C(=O)Cc2ccccn2)Oc2ncc(-c3ccncc3)cc2C1=O was read as rRNA inh HTS 3 and FGF22 binding 0.
O=C(c1ccccn1)N1[C@@H](CO)[C@@H](c2ccccc2)C12CN(Cc1ccccc1F)C2 was read as rRNA inh HTS 3.
For S=C(NCc1ccc2c(c1)OCO2)NC1CCN(Cc2ccccc2)CC1 the results were proKLK7 act 0, rRNA inh HTS -5, ADAM17 inh 1, FGF22 binding 0 and ADAM10 inh 1.
O=C(/C=C/c1ccccc1[N+](=O)[O-])OCC(=O)c1ccccc1 was read as proKLK7 act 0, rRNA inh HTS -22*, ADAM17 inh 0, FGF22 binding 0 and ADAM10 inh 7.
COc1ccccc1-n1ccn(CC(=O)Nc2ccc(C)cc2Cl)c(=O)c1=O was read as proKLK7 act 0, rRNA inh HTS 3, ADAM17 inh -3, FGF22 binding 0 and ADAM10 inh -3.
COc1ccc(S(=O)(=O)N(C)C[C@H]2OCCCC[C@@H](C)Oc3ccc(NS(=O)(=O)c4ccccc4)cc3C(=O)N([C@@H](C)CO)C[C@@H]2C)cc1 was read as rRNA inh HTS 2 and FGF22 binding 0.
Screening CO/N=C/C(C#N)=C/c1ccc(OC)cc1 returned proKLK7 act 0, rRNA inh HTS -13, ADAM17 inh 6, FGF22 binding 44* and ADAM10 inh 8.
For Cc1ccccc1C(=O)NC(CC(C)C)C(=O)Nc1ccc(S(N)(=O)=O)cc1 (stereo unspecified) the results were proKLK7 act 0, rRNA inh HTS -24*, ADAM17 inh 3, FGF22 binding 0 and ADAM10 inh 2.
`C1CC2CN(c3nc4nonc4nc3N3CCSCC3)CCN2C1` (stereo unspecified) gave proKLK7 act 0, rRNA inh HTS 2, ADAM17 inh 1, FGF22 binding 44* and ADAM10 inh 5.
Cc1noc(C)c1S(=O)(=O)Nc1ccc2c(c1)C(=O)N([C@H](C)CO)C[C@@H](C)[C@@H](CN(C)C(=O)Nc1ccc(C(F)(F)F)cc1)OCCCC[C@@H](C)O2 was read as rRNA inh HTS 3 and FGF22 binding 0.
`COc1ccc(/C=C/C(=O)Nc2cc(S(=O)(=O)N3CCOCC3)ccc2N2CCCC2)cc1OC` gave proKLK7 act 1, rRNA inh HTS -22*, ADAM17 inh 2, FGF22 binding 43* and ADAM10 inh 1.
CO[C@@H]1CN(C)C(=O)c2ccc(NC(=O)C3CC3)cc2OC[C@H](C)N(Cc2ccncc2)C[C@@H]1C was read as rRNA inh HTS -4 and FGF22 binding 0.
For COc1ccc(N2CCN(c3ccc(N4C(=O)CC(C)C4=O)cc3[N+](=O)[O-])CC2)cc1 (stereo unspecified) the results were proKLK7 act 0, rRNA inh HTS -29*, ADAM17 inh -4, FGF22 binding 1 and ADAM10 inh 2.
Cc1ccc(S(=O)(=O)N(C)C[C@@H]2Oc3c(NC(=O)Nc4cccc5ccccc45)cccc3C(=O)N([C@@H](C)CO)C[C@H]2C)cc1 was read as rRNA inh HTS 2 and FGF22 binding 1.
N#Cc1nc(-c2ccccc2F)oc1NCc1cccc2c1OCO2 was read as proKLK7 act 0, rRNA inh HTS -29*, ADAM17 inh -39, FGF22 binding 0 and ADAM10 inh -90.
Nc1ccc(CSc2ccccc2)cc1 was read as proKLK7 act 0, rRNA inh HTS -8, ADAM17 inh -1, FGF22 binding 43* and ADAM10 inh 2.
`Cc1ccc(C(=O)Nc2ccc3c(c2)OCO3)cc1S(=O)(=O)N1CCCC1` gave proKLK7 act 0, ADAM17 inh 0 and ADAM10 inh 4.
For CCCC(C)C(=O)Nc1ccc(S(N)(=O)=O)cc1 (stereo unspecified) the results were proKLK7 act 0, rRNA inh HTS 5, ADAM17 inh 1 and ADAM10 inh -7.
`CNC(=O)NC(=O)C(C)OC(=O)c1ccc(Cl)c(S(=O)(=O)Nc2ccc(F)cc2)c1` (stereo unspecified) gave proKLK7 act 0, rRNA inh HTS -26*, ADAM17 inh 7, FGF22 binding 0 and ADAM10 inh 8.
For CC12CCC(=O)C=C1CCC1C2C(O)CC2(C)C(c3csc(N)n3)CCC12 (stereo unspecified) the results were proKLK7 act 1, rRNA inh HTS -32, ADAM17 inh -1, FGF22 binding -1 and ADAM10 inh 1.
Screening COCCOC(=O)N1C(=O)[C@@]2(c3ccccc31)[C@H](c1ccccc1OCCO)N1[C@H](c3ccccc3)[C@H](c3ccccc3)OC(=O)[C@H]1[C@@H]2C(N)=O returned FGF22 binding 24*.
CC(=O)Nc1ccc(C(=O)Nc2nc(-c3ccccn3)cs2)cc1 was read as proKLK7 act 0, rRNA inh HTS -2, ADAM17 inh -2, FGF22 binding 44* and ADAM10 inh -11.
Screening COC(=O)[C@H]1[C@H](CO)[C@H]2Cn3c(ccc(-c4ccncc4)c3=O)[C@H]2N1Cc1cccc(F)c1 returned rRNA inh HTS 0 and FGF22 binding 0.
Screening Cc1nn(Cc2ccccc2Cl)c(C)c1C(=O)N1CCN(c2ccccc2)CC1 returned proKLK7 act 0, rRNA inh HTS -27*, ADAM17 inh -1 and ADAM10 inh -2.
For CNC(=S)N1N=C(c2cccs2)CC1c1ccc(OC)cc1 (stereo unspecified) the results were proKLK7 act 1, rRNA inh HTS -21*, ADAM17 inh -6, FGF22 binding 0 and ADAM10 inh -14.
For COc1ccc2c3c([nH]c2c1)[C@H](CO)N(C(=O)C1CCC1)CC31CN(S(C)(=O)=O)C1 the results were rRNA inh HTS -2 and FGF22 binding 0.
COc1ccc(-c2ccc3c(c2)C2CC3CCN2Cc2ccc(OC(F)(F)F)cc2)cc1 (stereo unspecified) was read as proKLK7 act 0, rRNA inh HTS -1, ADAM17 inh -3, FGF22 binding 43* and ADAM10 inh -4.
Screening C[C@H](CO)N1C[C@H](C)[C@@H](CN(C)C)Oc2ncc(C#CC3CCCCC3)cc2C1=O returned rRNA inh HTS 4.
